From PubChem BioAssay
HSF1 activator – increases HSF-1 driven luciferase reporter signal | NIH3T3-HGL HSF-1 luciferase reporter, MG132, 8 h; 100% = twice DMSO control signal | activation, % at 9 µM | hit rate 1.7% among 300,000 | AID 504408;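 active means mean replicate activation of at least 50% with a set share of replicates each reaching 50%; inconclusive means only one of those two conditions met; inactive means mean below 50% and too few replicates reaching it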
esBAF inh – SWI/SNF esBAF complex inhibition; hit rate 2% among 350,000; mouse ES cells, Bmi1-luciferase knock-in reporter, 24 h; 100% = twice the neutral-well signal; reporter increase, % at 12.5 µM; in the data active means activation above about 40%; inconclusive means no clear call, values can overlap the other calls;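 further: a rise in the Bmi1 reporter signal indicates esBAF inhibition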
Vif imaging – inhibitors of HIV Vif; hit rate 0.35% among 340,000; HEK293T cells, Vif self-association by quenched fluorescence, imaging, 24 h; AID 602346; inhibition, % at 7.49 µM; in the data active means inhibition above about 50%, passing the limit was not always enough; inconclusive means no clear call, values can overlap the other calls; inactive means below about 31%
HSF1 inhib – HSF1 inhibition | NIH3T3-HGL HSE-luciferase, MG132-induced, luminescence 8 h; active compounds read low | hit rate 0.77% among 300,000 | activity change, negative = inhibition, % at 7.5 µM (by protocol);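 active means more than half of replicate wells show activity change below -50%, luminescence cut by over half; inconclusive means some wells, but at most half, below -50%; inactive means no replicate well below -50%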;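 further: luciferase reports HSF-1 transcriptional activity via heat shock element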
Of the large screens only hits and unclear results are named; the others gave an inactive call. In the library only some 3.4% were active in any assay of this set; here they are far more common.

CC(Sc1nc2ccccc2c(=O)n1CC1CCCO1)C(=O)Nc1ccc(S(N)(=O)=O)cc1 (centres undefined)	HSF1 activator 56
COc1ccc2c(c1)CCc1sc(NC(=O)c3ccco3)nc1-2	none
O=C(Nc1cccc(O)c1)c1ccc(Br)c(S(=O)(=O)N2CCCCC2)c1	esBAF inh 66 (no result: Vif imaging)
O=C(C[C@H]1C=C[C@@H](NC(=O)Cc2cccnc2)[C@H](CO)O1)Nc1ccccc1	none (no result: HSF1 activator, Vif imaging, HSF1 inhib)
O=S(=O)(N[C@@H]1CC[C@H](CCn2cc(C3(O)CCCC3)nn2)O[C@H]1CO)c1ccccc1	none (no result: HSF1 activator, Vif imaging, HSF1 inhib)
Cc1cc(NC(=O)Cn2ccc([N+](=O)[O-])n2)no1	HSF1 inhib -52 (no result: esBAF inh)
Fc1ccc(NC(=S)N/N=C/c2ccc(F)c(F)c2)c(F)c1	Vif imaging 110
O=C(NCCc1ccc(Cl)cc1)c1ccc2nccnc2c1	HSF1 activator 60
O=C(Nc1sc2c(c1C(=O)O)CCCC2)c1cccc(Cl)c1	esBAF inh 73
O=C([C@H]1[C@H](CO)[C@H]2Cn3c(cccc3=O)[C@H]2N1CC1CCCC1)N1CCCCC1	none (no result: HSF1 activator, Vif imaging, HSF1 inhib)
COc1cc2c(cc1OC)C(C)N(S(=O)(=O)c1cccs1)CC2 (centres undefined)	none
CC(C)c1cn(CC[C@H]2CC[C@@H](NC(=O)Nc3cc(Cl)cc(Cl)c3)[C@H](CO)O2)nn1	none (no result: HSF1 activator, Vif imaging, HSF1 inhib)
COC(=O)C1CCN(C(=O)C2CCC(=O)N(CCc3cccc(F)c3)C2)CC1 (centres undefined)	esBAF inh 52.6
O=C(CSc1cccs1)Nc1ccc(Cl)cc1	HSF1 activator 65.5 (no result: esBAF inh)
CC(=O)c1ccc(Nc2nc(N3CCOCC3)nc(N3CCOCC3)n2)cc1	esBAF inh 44
O=C(Nc1nc(-c2ccccn2)cs1)C1CC1	esBAF inh 46
COc1ccc(C#Cc2ccc([C@@H]3[C@H](CO)N4CCCCN(C(=O)Nc5cccc(F)c5)C[C@@H]34)cc2)cc1	none (no result: HSF1 activator, Vif imaging, HSF1 inhib)
Cc1cc(C)nc(/N=C(\N)Nc2ccc(C)c([N+](=O)[O-])c2)n1	none
Cc1cc(C)n(CC(O)COc2ccccc2Br)n1 (centres undefined)	none
COc1cccc(NC(=O)Nc2ccc3c(c2)C(=O)N(C)C[C@@H](OC)[C@@H](C)CN(C)[C@H](C)CO3)c1	none (no result: HSF1 activator, Vif imaging, HSF1 inhib)
CC(=O)Nc1ccccc1C(=O)C(=O)Nc1ccccc1	esBAF inh 35.2
COc1cccc(NC(=O)COC(=O)c2c(F)cccc2F)c1	none (no result: esBAF inh)
O=S(=O)(c1cccs1)N1CCCc2cccc(O)c21	esBAF inh 45.0
Clc1ccc(C=NN2CCCCCC2)cc1Cl	none (no result: HSF1 activator, esBAF inh, HSF1 inhib)
CC(C)NC(=O)Nc1ccc2c(c1)C(=O)N([C@H](C)CO)C[C@@H](C)[C@H](CN(C)C(=O)C1CCCCC1)OCCCC[C@H](C)O2	none (no result: HSF1 activator, Vif imaging, HSF1 inhib)
O=C(CCl)Nc1cc(-c2ccccc2)nn1-c1ccccc1	none
CCNc1ccc(S(=O)(=O)N(C)C)cc1NCC(=O)Nc1ccccc1Br	HSF1 activator 115
N#C/C(=C\Nc1ccc2c(c1)OCCO2)c1nc(-c2ccccc2)cs1	none (no result: esBAF inh)
CCOC(=O)c1c(NC(=O)COC(=O)c2nccnc2N)sc(C(=O)N(C)C)c1C	HSF1 inhib -51
O=C(CCNC(=O)c1ccccc1Cl)Nc1nc(-c2ccccc2Cl)cs1	esBAF inh 55
CCCSc1nnc(-c2c[nH]c3ccccc23)n1C	esBAF inh 43.6
COc1ccc(C(CCN2CCOCC2)c2c(O)cc(OC)cc2OC)cc1 (centres undefined)	none
CCOC(=O)C1=CN(Cc2ccc(OC)cc2)C=C(C(=O)OCC)C1c1cccs1	HSF1 activator 51.1 (no result: esBAF inh)
CCCn1c(C)cc(C(=O)COC(=O)c2ccc(Cl)c(S(=O)(=O)N3CCCC3)c2)c1C	none
COc1ccc(C2CC(=O)Oc3cc(O)ccc32)cc1 (centres undefined)	none (no result: HSF1 activator, HSF1 inhib)
CCOC(=O)c1c(C)[nH]c(C(=O)COC(=O)/C=C/c2ccc3c(c2)OCO3)c1C	none (no result: esBAF inh)
COc1ccc(-c2coc3cc(OC)cc(OC)c3c2=O)cc1	esBAF inh 63.0
CCc1ccc2oc(-c3ccc(OC)cc3)cc(=Nc3cccc(C(=O)O)c3)c2c1	none
CC(=O)c1ccc(N(C(=O)c2ccco2)C(C(=O)NC2CCCC2)c2cccs2)cc1 (centres undefined)	none
C[C@@H]1CN([C@H](C)CO)S(=O)(=O)c2ccc(-c3cncnc3)cc2O[C@@H]1CN(C)C(=O)Cc1cccnc1	none (no result: HSF1 activator, Vif imaging, HSF1 inhib)
CC(=O)c1cccc(N(CC(=O)Nc2ccc(F)cc2F)S(C)(=O)=O)c1	HSF1 activator 55
O=C(NCc1ccc2c(c1)OCO2)c1nc(S(=O)(=O)Cc2ccccc2F)ncc1Cl	HSF1 activator 84
COc1ccc(OCc2cc(C(=O)N(C)CCC3CCOCC3)no2)c(Cl)c1	HSF1 activator 77.4, esBAF inh 58.0
CCc1c(C)nc2ccc(Br)cc2c1Cl	esBAF inh 53
